DT40 TDP1 CPT = growth inhibition of DT40 Tdp1-/-;hTDP1 cells with camptothecin (screen for TDP1 inhibitors); chicken DT40 Tdp1-/-;hTDP1 cells + 20 nM CPT, ATP luminescence, 48 h; 12% of 420,000 active; Potency, µM (series often up to 46.2 µM), actives largely listed as inhibitors; also: nearly all actives have a fitted effect of over 55% in size
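Cell growth measured by CellTiter-Glo luminescence after a minimum 48 h, 37 C compound exposure with 20 nM CPT in Tdp1-knockout DT40 cells stably expressing hTDP1, seeded 400/well; qHTS titration format.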
TGFb SMAD3 inh = blocks TGF-b signaling. HepG2 CAGA-GFP TGF-b/SMAD3 reporter, GFP fluorescence, 18 h; TGF-beta stimulated, 500 pg/mL final. AID 588855. Potency, µM (highest dose often 46.1 µM), hits mostly inhibitors. 1.2% of 410,000 active; also: nearly all actives have a fitted effect of over 65% in size
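Per well, imaged GFP fluorescence of HEPG2 CAGA-GFP cells gives the signal; cells get compound, then TGF-beta (500 pg/mL final), 18 h at 37 degrees C; %Activity versus -TGF-beta and +DMSO controls.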
HepG2 viability = kills HepG2 cells in TGF-b inhibitor counter-screen; HepG2 CAGA-GFP viability, ATP luminescence, 18 h; 0.76% of 410,000 active; AID 588856; Potency, µM (highest dose often 46.1 µM), most hits filed as cytotoxic
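CellTiter-Glo luminescence gave cytotoxicity after 18 hours at 37 degrees C. The cells were HepG2 CAGA-GFP in 1% FBS DMEM, stimulated with 500 pg/mL TGF-beta after compound addition. %Activity was normalised to no-cell wells (complete cell-killing) and DMSO (no toxicity), and curves were fitted and classified.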
ATXN2 expr inh = inhibitors of ATXN2 expression | HEK-293 ATXN2-luciferase reporter, luminescence, 24 h | Potency, µM (series often up to 57 µM), hits mostly inhibitors | 0.72% of 360,000 active; also: nearly all actives have a fitted effect of over 55% in size
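qHTS (up to 57 uM final) was run with 24 h compound exposure of reporter cells at 37 °C. Each well was multiplexed: SteadyGlo luminescence measured ATXN2-luciferase expression after a fluorogenic Gly-Phe-AFC viability readout (25 uM final).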
DT40 TDP1 no CPT = qHTS for Inhibitors of human tyrosyl-DNA phosphodiesterase 1 (TDP1): qHTS in cells in absence of CPT | DT40 Tdp1-/- hTDP1 cells, no CPT, ATP luminescence, 48 h | Potency, µM (series often up to 46.2 µM), most hits filed as inhibitors | 15% of 420,000 active | AID 686978, 2013; also: nearly all actives have a fitted effect of over 55% in size
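Growth of hTDP1-complemented DT40 Tdp1-knockout cells is measured by ATP luminescence after at least 48 hr compound exposure at 37 °C, with DMSO substituting for the 20 nM CPT used in the parallel screen.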
ATXN viability = cell viability loss in ATXN counter-screen; Potency, µM (titrated, usually from 56.7 µM), hits mostly cytotoxic; AID 651635; 0.49% of 400,000 active; S2 cells (HEK-293 line with an ATXN2-luciferase reporter) viability, CellTiter-Fluor protease fluorescence, 24 h; also: nearly all actives have a fitted effect of over 40% in size
Hits are given with their value; 0 = inactive; ? = inconclusive; - = not tested or not shown. Only some compounds are listed: those with a hit (about 17% of all), similar ones and a draw of the others. Calls follow the shape of the dose curve; as a rule, active = well fitted curve in the direction sought with a large enough effect; inconclusive = small, poorly fitted or top-dose-only effect, or another doubt; inactive = no such curve, though single readings can be large; an effect the other way counts as inactive or inconclusive.

SMILES | DT40 TDP1 CPT | TGFb SMAD3 inh | HepG2 viability | ATXN2 expr inh | DT40 TDP1 no CPT | ATXN viability
CC1(C(=O)N2CC3(CC(c4cccc(NC(=O)COc5ccc(Cl)cc5)c4)=NO3)C[C@@H]2C(N)=O)CC1 (some centres undefined) | 13µM | ? | 0 | 0 | 15µM | 0
COC(=O)[C@@H]1[C@@H]2C[C@H]3c4[nH]c5ccccc5c4CCN3C[C@@H]2CC[C@@H]1O | ? | - | - | - | 0 | 0
CCc1ccc(OCC(=O)N(Cc2cccs2)C2CCS(=O)(=O)C2)cc1 (centres undefined) | 0 | 0 | 0 | 0 | ? | ?
Cc1cccc(C)c1NC(=O)C(=O)NCC(c1cccnc1)N1CCc2ccccc21 (centres undefined) | 14.6µM | 0 | 0 | - | 13µM | -
O=C(c1noc2c1CCCCC2)N1CCN(c2cccc(Cl)c2)CC1 | ? | 0 | 0 | - | ? | -
CCOc1ccc(N(CC(=O)NN=C2CCCC2)S(C)(=O)=O)cc1 | 0 | 0 | 0 | 0 | 0 | 0
CC(COc1ccc(/C=C/c2ccccc2)cc1)[N+](C)(C)C (centres undefined) | 4.11µM | 0 | 0 | 0 | 3.26µM | 0
COc1ccc(-c2nc3cc(NC(=O)c4ccc(C)cc4)ccc3o2)cc1Cl | 21µM | 0 | 0 | 0 | ? | 0
CCOC(=O)c1ccc(NC(=S)N2CCSC2c2ccc(OC)cc2)cc1 (centres undefined) | 0 | 0 | 0 | 0 | ? | 0
CCOC(=O)C1CCCN(C(=O)c2cc(COc3ccc(C)nc3)on2)C1 (centres undefined) | ? | 0 | 0 | 0 | ? | 0
CC(Oc1ccccc1F)C(=O)NCC1(N2CCOCC2)CCCCC1 (centres undefined) | ? | 0 | 0 | - | 18.4µM | -
c1ccc2c(c1)CCCC2C1=NCCN1 (centres undefined) | 0 | 0 | 0 | 0 | 0 | 0
Cc1cccc(N2CCN(C(=O)c3ccc(CNc4c(N5CCC(C)CC5)c(=O)c4=O)cc3)CC2C)c1 (centres undefined) | 20.6µM | ? | 0 | - | ? | 0
Cc1cccc(NC(=S)N2CCCCCC2)c1C | ? | 0 | 0 | 0 | ? | 0
O=C(O)c1cccc2c1C(=O)c1ccc(N3CCN(Cc4ccc5c(c4)OCO5)CC3)cc1S2(=O)=O | 0 | 0 | 0 | 0 | 0 | 0
CN(C)S(=O)(=O)c1ccc(Cl)c(NC(=O)COc2ccccc2[N+](=O)[O-])c1 | ? | 0 | 0 | 0 | 3.3µM | 0
CCC1=Nc2cc(C(=O)NC3CCC(C)CC3)ccc2Sc2ccc(C)cc21 (centres undefined) | 1.3µM | ? | 0 | 0 | 0.65µM | ?
Cc1cn([C@H]2C[C@H](O)[C@@H](/C=C/C(=O)NCCc3cccnc3)O2)c(=O)[nH]c1=O | 0 | 0 | 0 | 0 | 0 | 0
COC(=O)c1ccc(C(=O)OC)c(NC(=O)N2c3ccccc3Sc3ccccc32)c1 | ? | 0 | 0 | ? | ? | ?
Cn1c(-c2ccc(F)c(F)c2)cc2onc(-c3ccccc3)c2c1=O | 16.4µM | ? | 0 | 0 | 23.1µM | 0
COc1ccc(C(=O)Nc2ccccc2CCC2CCCCN2C)cc1 (centres undefined) | 0 | - | - | - | 0 | ?
CCOC(=O)C[C@H]1c2ccccc2S(=O)(=O)N1Cc1ccc(Cl)cc1 | 11µM | ? | 0 | 0 | 18µM | ?
O=C(COC(=O)c1cc(C(F)(F)F)cc(C(F)(F)F)c1)NCc1ccc(Cl)cc1 | 0 | 0 | 0 | 0 | 0 | 0
Oc1ccccc1Nc1ncnc2c1oc1ccccc12 | 0 | 0 | 0 | 0 | 0 | 0
Cc1cccc(N2CCN(C(=O)C3CCCN(S(=O)(=O)c4ccc(Br)s4)C3)CC2)c1C (centres undefined) | 9.2µM | ? | 0 | - | 8.2µM | -
SMILES | DT40 TDP1 CPT | TGFb SMAD3 inh | HepG2 viability | ATXN2 expr inh | DT40 TDP1 no CPT | ATXN viability
O=C(Nc1ccccc1C(=O)NCc1ccco1)Nc1cccc2ccccc12 | 21µM | 0 | 0 | - | 12µM | ?
CC1CN(S(=O)(=O)c2ccc(C(=O)NC3CCCCC3)cc2)CC(C)O1 (centres undefined) | 0 | 0 | 0 | 0 | 0 | 0
COc1cc(-c2noc(C)c2C(=O)NCc2ccc(C)o2)cc(OC)c1OC | ? | 0 | 0 | 0 | ? | 0
CS(=O)(=O)N(CC(=O)Nc1ccccc1C(=O)NCc1ccco1)c1ccc2c(c1)OCCO2 | 18µM | ? | 0 | 0 | ? | 0
O=c1[nH]c(-c2ccccc2)ncc1Oc1ccccc1 | 0 | 0 | 0 | 0 | 0 | 0
Cc1ccccc1Nc1nc(N)[nH]c(=O)c1N=O | ? | 0 | 0 | 0 | ? | 0
Cc1ccc(N=Cc2ccc(O)cc2O)cc1F | ? | 0 | 0 | ? | 20.6µM | 0
CC1CCc2c(sc3ncnc(SCC(=O)N(C)C4CCS(=O)(=O)C4)c23)C1 (centres undefined) | ? | 0 | 0 | - | 18.4µM | 0
COc1ccccc1CNC(=O)C(=O)NCC(c1ccco1)S(=O)(=O)c1ccc(C)cc1 (centres undefined) | ? | 0 | 0 | - | ? | -
Cc1nc(-c2ccc(C)c(N3CCN(C(=O)Nc4cccc(Cl)c4C)CC3)c2)no1 | ? | 0 | 0 | 0 | 16.4µM | 0
O=S(=O)(c1cccc(Cn2nnc(-c3ccccc3)n2)c1)N1CCOCC1 | 23.1µM | 0 | 0 | 0 | 20.6µM | 0
O=C(NCC(=O)N1CC=C(c2ccccc2)CC1)c1ccc(OC(F)F)cc1 | 7.3µM | 0 | 0 | - | 7.3µM | 0
Cc1ccc(S(=O)(=O)c2c(N)n(Cc3ccco3)c3nc4ccccc4nc23)cc1 | ? | 0 | 0 | ? | 18.4µM | 0
CCOc1ccc(C(=O)N(Cc2cc(OC)c(OC)c(OC)c2)c2ccccn2)cc1 | 14.6µM | ? | 0 | 0 | 20.6µM | ?
CC(C)C(=O)N1CCC1(C)C(=O)NCc1ccc(C(C)(C)C)cc1 (centres undefined) | ? | 0 | 0 | 0 | ? | 0
Cc1ccc(CNCCC2=CCCCC2)cc1 | ? | 0 | 0 | 0 | 23µM | 0
O=C(CSc1ncnc2[nH]ncc12)Nc1nc(-c2ccc(F)c(F)c2)cs1 | 13µM | 0 | 0 | - | 20.6µM | 0
CCCCN1C2CCCC1CC(NC(=O)c1cccc(Cl)c1)C2 (centres undefined) | ? | 0 | 0 | 0 | 23µM | 0
NC(=O)c1cc(Sc2ccccc2)nc2ccccc12 | ? | 0 | 0 | 0 | ? | 0
COCCn1c(SCC(=O)N2CCCCCC2)nnc1-c1ccco1 | 0 | 0 | 0 | 0 | 0 | 0
O=c1cc(-c2ccccc2Cl)oc2c(NS(=O)(=O)c3cc(Cl)cc(Cl)c3O)ccc(O)c12 | 9.2µM | 6.3µM | 10µM | ? | 12µM | 32µM
COc1cccc(/C=N/NC(=O)c2ccccc2)c1OS(=O)(=O)c1ccccc1 | ? | 0 | 0 | - | 25.9µM | 0
